Read-out in assay [1]: Thrombomodulin, THBD (gene 7056)
The assay can be described thus: BSK_CASM3C_Thrombomodulin: BioMAP Diversity Plus: CASM3C Assay for Thrombomodulin Biomarker Activity (AID 2283051).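 Further: thrombomodulin protein level measured by ELISA 24 h after dosing.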 The conditions noted are these: primary human coronary artery smooth muscle cells; actives raise or lower the signal.

Read-out in assay [2]: Tissue Factor, F3 (gene 2152)
The assay can be described thus: BSK_CASM3C_TissueFactor: BioMAP Diversity Plus: CASM3C Assay for Tissue Factor Biomarker Activity (AID 2283052).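 Further: cell surface tissue factor protein level read by ELISA.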 The settings on record: primary human coronary artery smooth muscle cells; actives raise or lower the signal.

Read-out in assay [3]: Interferon-gamma inducible Protein 10 (IP10), CXCL10 (gene 3627)
The assay can be described thus: BSK_hDFCGF_IP10: BioMAP Diversity Plus: hDFCGF Assay for Interferon-gamma inducible Protein 10 (IP10) Biomarker Activity (AID 2283053). The settings on record: primary human foreskin fibroblasts; actives raise or lower the signal. The method in brief: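 ELISA read-out of IP-10 (CXCL10) from primary human skin fibroblasts, 24 h after compound addition. Gain or loss of signal versus DMSO baseline, bidirectional curve fitting.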

Read-out in assay [4]: Urokinase-type plasminogen activator receptor (uPAR), PLAUR (gene 5329)
As to the kind of experiment: BSK_CASM3C_uPAR: BioMAP Diversity Plus: CASM3C Assay for Urokinase-type plasminogen activator receptor (uPAR) Biomarker Activity (AID 2283054).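 Further: cell-surface uPAR protein level quantified by ELISA.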 The conditions noted are these: primary human coronary artery smooth muscle cells; actives raise or lower the signal.

Read-out in assay [5]: Vascular cell adhesion molecule 1 (VCAM1), VCAM1 (gene 7412)
The assay can be described thus: BSK_CASM3C_VCAM1: BioMAP Diversity Plus: CASM3C Assay for Vascular cell adhesion molecule 1 (VCAM1) Biomarker Activity (AID 2283055).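 Further: VCAM-1 protein level quantified by ELISA on the cells.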 The settings on record: primary human coronary artery smooth muscle cells; actives raise or lower the signal.

Read-out in assay [6]: Collagen III, COL3A1 (gene 1281)
The assay can be described thus: BSK_hDFCGF_CollagenIII: BioMAP Diversity Plus: hDFCGF Assay for Collagen III Biomarker Activity (AID 2283056). The settings on record: primary human foreskin fibroblasts; actives raise or lower the signal. The method in brief: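 Human foreskin primary fibroblasts were exposed to test chemicals for 24 h, after which collagen III was quantified by ELISA. Activity was fitted bidirectionally against DMSO as negative control and baseline.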

Read-out in assay [7]: Epidermal growth factor receptor (EGFR), EGFR (gene 1956)
As to the kind of experiment: BSK_hDFCGF_EGFR: BioMAP Diversity Plus: hDFCGF Assay for Epidermal growth factor receptor (EGFR) Biomarker Activity (AID 2283057). The settings on record: primary human foreskin fibroblasts; actives raise or lower the signal. The method in brief: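 ELISA readout of EGFR on human dermal fibroblasts (primary foreskin cells), 24 h post-dosing; bidirectional curve fit vs DMSO baseline, gain or loss of signal scored.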

Assay [8] in a line: BSK_hDFCGF_Proliferation: Cell Proliferation Assessment in the BioMAP Diversity Plus: hDFCGF Assay (AID 2283059).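 Further: curves fitted for both rise and fall of signal versus DMSO baseline.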 The settings on record: primary human foreskin fibroblasts. The method in brief: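 Sub-confluent human foreskin fibroblast cultures receive test chemical […]. Relative cell number is quantified by sulforhodamine B staining (0.1%, after 10% TCA fixation) at 560 nm, with bidirectional fitting referenced to DMSO.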

Read-out in assay [9]: Macrophage colony-stimulating factor (MCSF), CSF1 (gene 1435)
The assay can be described thus: BSK_hDFCGF_MCSF: BioMAP Diversity Plus: hDFCGF Assay for Macrophage colony-stimulating factor (MCSF) Biomarker Activity (AID 2283060). The settings on record: primary human foreskin fibroblasts; actives raise or lower the signal. The method in brief:
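Human foreskin primary fibroblasts were treated with test chemical for 24 h, and M-CSF was then measured by ELISA. Data were fitted bidirectionally against DMSO as the negative control and activity baseline.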

Assay [10] can be described thus: BSK_hDFCGF_SRB: Viability Assessment in the BioMAP Diversity Plus: hDFCGF Assay (AID 2283061).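 Further: cells exposed to compound for 24 h before the read.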 The conditions noted are these: primary human foreskin fibroblasts. The method in brief: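 Human foreskin primary fibroblasts were treated with compound and assessed 24 h after dosing. Total protein was measured by sulforhodamine B staining (0.1% SRB after 10% TCA fixation, 560 nm read) as a cytotoxicity marker, with bidirectional fitting against DMSO baseline.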

Read-out in assay [11]: Monokine induced gamma interferon (MIG), CXCL9 (gene 4283)
As to the kind of experiment: BSK_hDFCGF_MIG: BioMAP Diversity Plus: hDFCGF Assay for Monokine induced gamma interferon (MIG) Biomarker Activity (AID 2283063). The settings on record: primary human foreskin fibroblasts; actives raise or lower the signal. The method in brief:
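ELISA read-out of MIG from primary human dermal fibroblasts 24 h post-dosing. Gain or loss of signal fitted bidirectionally, DMSO as baseline.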

Read-out in assay [12]: Matrix Metallopeptidase 1 (MMP1), MMP1 (gene 4312)
The assay can be described thus: BSK_hDFCGF_MMP1: BioMAP Diversity Plus: hDFCGF Assay for Matrix Metallopeptidase 1 (MMP1) Biomarker Activity (AID 2283064). The settings on record: primary human foreskin fibroblasts; actives raise or lower the signal. The method in brief:
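MMP1 levels quantified by ELISA 24 h after dosing human dermal fibroblast cultures, with parallel SRB total-protein staining for overt cytotoxicity. Data fitted in both directions against DMSO baseline.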

Read-out in assay [13]: Vascular cell adhesion molecule 1 (VCAM1), VCAM1 (gene 7412)
The assay can be described thus: BSK_hDFCGF_VCAM1: BioMAP Diversity Plus: hDFCGF Assay for Vascular cell adhesion molecule 1 (VCAM1) Biomarker Activity (AID 2283065).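 On AC50: VCAM-1 protein level quantified by ELISA after 24 h chemical exposure.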 The conditions noted are these: primary human foreskin fibroblasts; actives raise or lower the signal. The method in brief:
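Primary human foreskin fibroblasts (hDFCGF system) were dosed with chemical and VCAM-1 was measured by ELISA 24 h later. Bidirectional curve fitting used DMSO as negative control and activity baseline.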

Read-out in assay [14]: Plasminogen activator inhibitor-1 (PAI1), SERPINE1 (gene 5054)
As to the kind of experiment: BSK_hDFCGF_PAI1: BioMAP Diversity Plus: hDFCGF Assay for Plasminogen activator inhibitor-1 (PAI1) Biomarker Activity (AID 2283066). The conditions noted are these: primary human foreskin fibroblasts; actives raise or lower the signal. The method in brief: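 ELISA readout of PAI-1 from primary human skin fibroblast cultures, 24 h after compound addition. Gain or loss of signal was fitted bidirectionally against DMSO baseline.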

Read-out in assay [15]: Intercellular Adhesion Molecule 1 (ICAM1), ICAM1 (gene 3383)
As to the kind of experiment: BSK_KF3CT_ICAM1: BioMAP Diversity Plus: KF3CT Assay for Intercellular Adhesion Molecule 1 (ICAM1) Biomarker Activity (AID 2283067). The settings on record: primary human keratinocytes with fibroblasts; actives raise or lower the signal. The method in brief:
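Human keratinocyte plus foreskin fibroblast primary co-culture was exposed to chemical for 24 h. ICAM-1 was then quantified by ELISA, and the data were fit bidirectionally against DMSO as the negative control and baseline.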

Read-out in assay [16]: Interferon-gamma inducible Protein 10 (IP10), CXCL10 (gene 3627)
As to the kind of experiment: BSK_KF3CT_IP10: BioMAP Diversity Plus: KF3CT Assay for Interferon-gamma inducible Protein 10 (IP10) Biomarker Activity (AID 2283068). The settings on record: primary human keratinocytes with fibroblasts; actives raise or lower the signal. The method in brief: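 ELISA read-out of IP-10 after 24 h chemical dosing of human skin primary co-culture (keratinocytes, foreskin fibroblasts). Gain or loss of signal relative to DMSO, bidirectional curve fit.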

Assay [17] can be described thus: BSK_KF3CT_SRB: Viability Assessment in the BioMAP Diversity Plus: KF3CT Assay (AID 2283069). The conditions noted are these: primary human keratinocytes with fibroblasts. The method in brief:
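Cytotoxicity was gauged by SRB staining (0.1% SRB, 10% TCA fixation, 560 nm) of parallel cultures at 24 h. The cells were primary human skin keratinocytes co-cultured with fibroblasts, and activity was fitted in both directions against DMSO.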

Read-out in assay [18]: Interleukin-1 alpha (IL1a), IL1A (gene 3552)
As to the kind of experiment: BSK_KF3CT_IL1a: BioMAP Diversity Plus: KF3CT Assay for Interleukin-1 alpha (IL1a) Biomarker Activity (AID 2283070). The settings on record: primary human keratinocytes with fibroblasts; actives raise or lower the signal. The method in brief: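 IL-1a was detected by ELISA 24 h after chemical treatment of a co-culture of human skin keratinocytes and foreskin fibroblasts. Gain or loss of signal was fitted against the DMSO baseline.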

Read-out in assay [19]: TIMP metallopeptidase inhibitor 1 (TIMP1), TIMP1 (gene 7076)
The assay can be described thus: BSK_hDFCGF_TIMP1: BioMAP Diversity Plus: hDFCGF Assay for TIMP metallopeptidase inhibitor 1 (TIMP1) Biomarker Activity (AID 2283062). The settings on record: primary human foreskin fibroblasts; actives raise or lower the signal. The method in brief:
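Primary human foreskin fibroblasts in the hDFCGF system were dosed with compound for 24 h, then TIMP-1 was measured by ELISA. Activity was fitted bidirectionally relative to DMSO control; parallel SRB staining assessed cytotoxicity.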

The source made the active and inactive calls. How the source made its calls: active means hit-call score of the fitted dose curve at least 0.9, where 1 is the maximum; inactive means score below 0.9.

As for `CC1=NNC(=O)N(/N=C/c2cccnc2)C1`, the outcome in [1], in assay [2], in [3], in assay [4], in [5] and in assay [6] was inactive. Moreover, the outcome in assay [7], in assay [8], in [9], in assay [10], in assay [11] and in assay [12] was inactive. For the same molecule, the outcome in assay [13], in assay [14], in assay [15], in [16], in assay [17] and in assay [18] was inactive.

For the molecule `CCOC(=O)COc1cc(-c2nn(C)c(OC(F)F)c2Cl)c(F)cc1Cl`, the outcome in [1], in assay [2], in [3], in [4], in assay [5] and in [6] was inactive. Further, the outcome in assay [7], in assay [8], in assay [9], in [10], in [19] and in [11] was inactive. Also, the outcome in [13], in assay [14], in assay [15], in [16], in [17] and in assay [18] was inactive.

By AC50 is commonly meant the midpoint of the concentration-response curve, whichever way the signal moves. Take `CNC(=O)Oc1cccc2c1OC(C)(C)O2`: the result in [1], in [2], in [3], in assay [4], in [5] and in assay [6] was inactive. For the same molecule, the outcome in assay [8], in assay [9], in [10], in assay [19], in [11] and in [13] was inactive. Further, the outcome in [14], in [15], in assay [16], in [17] and in [18] was inactive. In assay [7], the AC50 was 12.2 µM (active).

`CCOP(=S)(OCC)OC(Cl)C(Cl)(Cl)Cl` (configuration not stated): the AC50 in assay [1] was 11.4 µM (active); in assay [3], 26.3 µM (active); in assay [6], 11.1 µM (active); in assay [9], 31.8 µM (active); in assay [13], 29.4 µM (active); in assay [17], 26.7 µM (active). In addition, the outcome in [2], in assay [4], in assay [5], in assay [7], in assay [8] and in assay [10] was inactive. Moreover, the result in assay [11], in assay [14], in assay [15], in assay [16] and in assay [18] was inactive.

For the molecule `CCCCOC(=O)[C@@H](C)Oc1ccc(Oc2ccc(C#N)cc2F)cc1`, the result in assay [1], in assay [2], in [3], in assay [4], in [5] and in [6] was inactive. Besides, the outcome in assay [7], in assay [8], in assay [9], in assay [10], in assay [11] and in assay [12] was inactive. For the same molecule, the result in assay [13], in assay [14], in [15], in assay [16], in assay [17] and in assay [18] was inactive.

Turning to `CSC1=N[C@@](C)(c2ccccc2)C(=O)N1Nc1ccccc1`, the result in assay [1], in [2], in assay [3], in [4], in assay [5] and in assay [7] was inactive. Also, the result in assay [9], in assay [10], in [11], in [12], in assay [13] and in assay [14] was inactive. Moreover, the result in assay [15], in assay [16], in [17] and in assay [18] was inactive. The AC50 in assay [6] was 25 µM (active); in [8], 23.3 µM (active).
